Data reported in the supplement of paper PMC13380429.
A number with no mark means an inactive call.

System: Vero E6 infected with SARS-CoV-2
Experiment: inhibition of SARS-CoV-2 cytopathic effect; higher = more antiviral protection, active = above 15
Conditions: 48 h

| Structure (SMILES) | inhibition of SARS-CoV-2 cytopathic effect (1 nM) [%] | inhibition of SARS-CoV-2 cytopathic effect (8.33 nM) [%] | inhibition of SARS-CoV-2 cytopathic effect (100 nM) [%] | inhibition of SARS-CoV-2 cytopathic effect (833.33 nM) [%] | inhibition of SARS-CoV-2 cytopathic effect (10000 nM) |
| --- | --- | --- | --- | --- | --- |
| c1ccc(Oc2nc(NC3CCCCC3)c3[nH]cnc3n2)cc1 | 0.79 | -0.47 | -1.37 | -1.49 | -6.42% |
| c1coc(-c2nnc3sc(C4CCCCC4)nn23)c1 [cardionogen-1] | -0.83 | -0.13 | 0.69 | -1.37 | -1.68% |
| CC(C)=CCC[C@](C)(O[C@@H]1O[C@H](CO)[C@@H](O)[C@H](O)[C@H]1O)[C@H]1CC[C@]2(C)[C@@H]1[C@H](O)C[C@@H]1[C@@]3(C)CC[C@H](O[C@@H]4O[C@H](CO)[C@@H](O)[C@H](O)[C@H]4O[C@@H]4O[C@H](CO)[C@@H](O)[C@H](O)[C@H]4O)C(C)(C)[C@@H]3CC[C@]12C [ginsenoside-RD] | -2.36 | -1 | 2.51 | 0.27 | 0.18% |
| O=C(O)CCNc1cc(N2CCc3ccccc3CC2)nc(-c2cccnc2)n1 | 0.26 | 0.62 | 1.71 | 0.35 | -0.17% |
| COc1cc2c(NC3CCN(C(C)C)CC3)nc(C3CCCCC3)nc2cc1OCCCN1CCCC1 | 0.58 | -2.43 | -1.38 | -2.98 | 59.6% (active) |
| O=C(COc1ccc(Cl)cc1)N[C@H]1CC[C@H](NC(=O)COc2ccc(Cl)cc2)CC1 | -0.57 | -0.23 | 3.35 | 6.09 | 15.7% (active) |
| COc1ccc(F)c(F)c1C(=O)c1cnc(NC2CCN(S(C)(=O)=O)CC2)nc1N | -1.93 | -3.14 | -5.01 | 6.41 | -11.5% |
| CCCCCCCCCCCCCCCC[N+](C)(C)C [cetrimonium] | 1.02 | -0.39 | 0.2 | -3.96 | -18.4% |
| N[C@H](C(=O)O)[C@H](O)c1ccc(O)c(O)c1 [droxidopa] | 1.22 | 3.16 | 5.47 | 1.07 | -5.92% |
| CNC[C@H](O)c1ccc(O)c(O)c1 [epinephrine] | 3.04 | 3.04 | -1.01 | 0.24 | -0.94% |
| C[N+](C)(C)CCCCCCCCCC[N+](C)(C)C [decamethonium] | -3.35 | -4.24 | -5.16 | -3.23 | -1.94% |
| c1coc(CNc2ncnc3[nH]cnc23)c1 [kinetin] | -0.75 | 1.25 | 1.35 | 3.24 | 2.8% |
| CNCCC(Oc1ccc(C(F)(F)F)cc1)c1ccccc1 (stereo not given) [fluoxetine] | -10.3 | 0.27 | -2.53 | -3.36 | -9.56% |
| CN1CCN(CCCN2c3ccccc3Sc3ccc(C(F)(F)F)cc32)CC1 [trifluoperazine] | -0.89 | 1.64 | -3.09 | -4.01 | 14.5% |
| COC(=O)[C@H](CC(C)C)NC(=O)c1ccc(NC[C@@H](N)CS)cc1-c1cccc2ccccc12 | -1.19 | 4.63 | -0.9 | -1.25 | -4.69% |
| O=C1c2ccccc2S(=O)(=O)N1CCCCN1CCN(c2ncccn2)CC1 [ipsapirone] | 4.62 | 2.92 | -3.31 | 1.74 | 0.15% |
| Cc1cc(C)c(S(=O)(=O)n2cc(C)cc2C)c(C)c1 | -0.12 | -0.02 | 2.14 | 0.3 | -1.17% |
| CCN(CC)C(=O)N[C@H]1C=C2c3cccc4[nH]cc(c34)C[C@H]2N(C)C1 [lisuride] | -0.02 | 2.67 | 0.39 | 7.27 | -0.37% |
| C/C(=C\c1csc(C)n1)[C@@H]1C[C@@H]2O[C@]2(C)CCC[C@H](C)[C@H](O)[C@@H](C)C(=O)C(C)(C)[C@@H](O)CC(=O)O1 [epothilone-B] | -1.66 | -5.81 | -4.92 | -0.91 | -0.53% |
| CC12CC3CC(C)(C1)CC(N)(C3)C2 [memantine] | 0.45 | 0.23 | 1.56 | 2 | -1.57% |
| CO[C@@H]1[C@@H](OC(N)=O)[C@@H](O)[C@H](Oc2ccc3c(O)c(NC(=O)c4ccc(O)c(CC=C(C)C)c4)c(=O)oc3c2C)OC1(C)C [novobiocin] | -2.55 | -2.69 | 2.34 | 0.52 | 0.14% |
| O=C(NC1CCNCC1)[C@@H]1CC[C@@H]2CN1C(=O)N2OS(=O)(=O)O [relebactam] | 0.07 | 1.87 | 1.26 | -0.84 | -1.06% |
| C[C@@H]([C@@H](O)c1ccc(O)cc1)N1CCC(O)(c2ccccc2)CC1 [traxoprodil] | 4.34 | -0.79 | -2.83 | 1.39 | -1.06% |
| COc1cccc(/C=N/N=C/c2cccc(OC)c2)c1 | -0.08 | 2.48 | -2.17 | -0.34 | 0.47% |
| C=CCN1C[C@H](C)N([C@H](c2ccc(C(=O)N(CC)CC)cc2)c2cccc(O)c2)C[C@H]1C | 0.51 | 2.94 | -0.07 | -0.38 | -1.22% |
| CCN(CCCOc1ccc2c(Nc3cc(CC(=O)Nc4cccc(F)c4)[nH]n3)ncnc2c1)CCOP(=O)(O)O [barasertib] | -0.38 | 0.9 | -1.02 | -2.03 | -4.38% |
